Shown are actives, neighbours in structure and some others; about 1.8% of the full set was active somewhere.
LYPLA1 inh = LYPLA1 inhibitors, primary screen, counter-screen for PME1 inhibitor project, biochemical, fluorescence polarization, FP-Rh probe ABPP. recombinant LYPLA1. Acyl-protein thioesterase 1 (Homo sapiens), O75608. inhibition, % at 5.9 µM. 0.16% of 320,000 active. AID 2174, 2009;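 active = inhibition above the mean of all tested compounds plus 3 SD, set per campaign, cut at about 14% in these data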;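 note: inhibitors block serine hydrolase probe labeling of LYPLA1 so polarization falls; 0% = enzyme with DMSO and 100% = wells lacking LYPLA1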
Target sequence (O75608 whole entry, looked up): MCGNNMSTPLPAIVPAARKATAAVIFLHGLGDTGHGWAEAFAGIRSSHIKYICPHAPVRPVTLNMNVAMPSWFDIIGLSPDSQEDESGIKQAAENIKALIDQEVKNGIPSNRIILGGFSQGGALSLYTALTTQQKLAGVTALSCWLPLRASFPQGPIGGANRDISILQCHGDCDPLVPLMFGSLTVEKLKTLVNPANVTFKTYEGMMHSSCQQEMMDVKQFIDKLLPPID
PME-1 primary = PME-1 inhibitors via competitive probe labeling, primary screen, biochemical, fluorescence polarization, FP-Rh probe, HTS. Protein phosphatase methylesterase 1 (Homo sapiens), Q9Y570. recombinant PME-1. inhibition, % at 5.9 µM. 0.53% of 320,000 active. AID 2130, 2009;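 active = inhibition above the campaign mean of all compounds plus 3 SD, cut at about 26% in these data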;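 note: competitive labeling of PME-1 active site by serine hydrolase directed probe; 0% = PME-1 with DMSO and 100% = wells lacking PME-1 enzyme; inhibitors block probe labeling so polarization falls and inhibition rises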
Target sequence (Q9Y570 whole entry, looked up): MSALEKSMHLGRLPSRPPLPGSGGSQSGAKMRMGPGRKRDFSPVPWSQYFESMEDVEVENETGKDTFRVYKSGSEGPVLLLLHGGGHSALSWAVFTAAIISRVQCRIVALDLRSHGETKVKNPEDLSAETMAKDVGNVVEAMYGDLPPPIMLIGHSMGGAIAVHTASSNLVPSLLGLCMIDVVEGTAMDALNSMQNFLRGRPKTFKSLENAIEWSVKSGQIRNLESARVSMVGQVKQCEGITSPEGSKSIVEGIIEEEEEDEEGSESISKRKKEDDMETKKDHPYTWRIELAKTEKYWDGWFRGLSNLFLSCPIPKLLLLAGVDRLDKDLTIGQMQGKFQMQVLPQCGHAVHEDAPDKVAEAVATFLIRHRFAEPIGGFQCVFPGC
LYPLA2 counter = LYPLA2 inhibitors, primary screen, counter-screen for PME1 inhibitor project, biochemical, fluorescence polarization, FP-Rh probe ABPP; Acyl-protein thioesterase 2 (Homo sapiens), O95372; 0.38% of 320,000 active; recombinant LYPLA2; AID 2177, 2009; inhibition, % at 5.9 µM;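 active = inhibition above the screen-wide mean plus 3 SD, limit set per campaign, cut at about 26% in these data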;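 note: 0% = LYPLA2 with DMSO and 100% = wells lacking LYPLA2 enzyme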
Fam108B inh = mouse Fam108B serine hydrolase inhibitors, primary screen, counter-screen for RBBP9 inhibitor project, biochemical, fluorescence polarization | recombinant Fam108B, FP-Rh probe fluorescence polarization | inhibition, % at 9.51 µM | 0.33% of 300,000 active | AID 1947, 2009;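 active = inhibition above the screen mean inhibition plus 3 SD, computed separately per campaign, cut at about 18% in these data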;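 note: inhibitors lower polarization as less probe binds the enzyme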
GSTO1 counter = inhibitors of recombinant GSTO1, primary screen, counter-screen for RBBP9 inhibitor project, biochemical, fluorescence polarization. inhibition, % at 5.96 µM. Glutathione S-transferase omega-1 (Homo sapiens), P78417. 1.1% of 300,000 active. AID 1974, 2009. activity-based probe fluorescence polarization;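 active = inhibition above the campaign mean inhibition plus 3 SD, cut at about 35% in these data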;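 note: 0% = GSTO1-1 with DMSO and 100% = wells lacking GSTO1-1 enzyme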
PAD4 FP inh = human PAD4 inhibitors, primary screen, biochemical, fluorescence polarization, 1536-well format; recombinant PAD4, RCA probe fluorescence polarization; inhibition, % at 6.36 µM; 0.41% of 330,000 active; AID 485272, 2010;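 active = percent inhibition above a cutoff equal to the mean of all tested compounds plus 3 SD, cut at about 15% in these data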;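 note: 0% = PAD4 with RCA probe and DMSO and 100% = probe without PAD4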
Active calls of the source: *.

What do the screens show for `O=C(C[C@H]1C/C=C\CCC(=O)OC[C@H]2CCCN2C1=O)NCCO`?
PAD4 FP inh: 1

What do the screens show for `C(=C\c1nccc2c1[nH]c1ccccc12)/c1ccccc1`?
LYPLA1 inh: -9; PME-1 primary: -15; LYPLA2 counter: -17; Fam108B inh: -2; GSTO1 counter: -9; PAD4 FP inh: 0

Results for CCCCn1c(/C=N/Nc2nc3ccccc3[nH]2)nc2ccccc21 ?
LYPLA1 inh: -7; PME-1 primary: 52*; LYPLA2 counter: 3; Fam108B inh: 4; GSTO1 counter: -9; PAD4 FP inh: -8

Results for CCC1CCCCN1C(=O)CSc1nc(N)cc(N)n1 (centres undefined) ?
LYPLA1 inh: -5; PME-1 primary: -1; LYPLA2 counter: 1; Fam108B inh: -4; GSTO1 counter: 6; PAD4 FP inh: -2

What do the screens show for `CCOc1ccc2nc(SCC(=O)Nc3ccc4c(c3)OCCO4)[nH]c2c1`?
LYPLA1 inh: -1; PME-1 primary: 27*; LYPLA2 counter: 2; Fam108B inh: 3; GSTO1 counter: 4; PAD4 FP inh: -2

How did O=C(NCc1ccncc1)c1ccc(NS(=O)(=O)c2ccc(F)cc2)cc1 do in these assays?
LYPLA1 inh: -1; PME-1 primary: -6; LYPLA2 counter: 4; PAD4 FP inh: 7

How did Cc1c(Cl)cccc1N/C(=N/S(=O)(=O)c1cccs1)c1ccccc1 do in these assays?
LYPLA1 inh: -1; PME-1 primary: 0; LYPLA2 counter: 1; Fam108B inh: -4; GSTO1 counter: 6; PAD4 FP inh: -2

Results for CN(C)c1ccc(C2Nc3cccc4cccc(c34)N2)cc1 ?
LYPLA1 inh: -2; PME-1 primary: 12; LYPLA2 counter: -9; Fam108B inh: 7; GSTO1 counter: 20; PAD4 FP inh: -1

How did COc1ccc(OCc2cc(C(=O)NCC3CCCCO3)no2)c(Cl)c1 (centres undefined) do in these assays?
LYPLA1 inh: 1; PME-1 primary: -8; LYPLA2 counter: -7; Fam108B inh: -3; GSTO1 counter: -2; PAD4 FP inh: -1

Results for CC1(C)CC2(CCO1)C(Nc1ccccc1)=NC(=S)N2CC(N)=O (centres undefined) ?
LYPLA1 inh: 0; PME-1 primary: -1; LYPLA2 counter: -5; Fam108B inh: 0; GSTO1 counter: 5; PAD4 FP inh: -10

How did CC(CCc1ccccc1)NC(=O)CN1CCOc2ccccc21 (centres undefined) do in these assays?
LYPLA1 inh: 5; PME-1 primary: 5; LYPLA2 counter: 4; Fam108B inh: 2; GSTO1 counter: 6; PAD4 FP inh: 1

What do the screens show for `Cc1ccc(C(NC(=O)N2CCOCC2)=C(Cl)Cl)cc1F`?
LYPLA1 inh: -1; PME-1 primary: -2; LYPLA2 counter: 1; Fam108B inh: 4; GSTO1 counter: 36*; PAD4 FP inh: 5

Results for COc1ccc(C2Nc3cccc4cccc(c34)N2)cc1 ?
LYPLA1 inh: -3; PME-1 primary: 14; LYPLA2 counter: -1; Fam108B inh: 4; GSTO1 counter: 35*; PAD4 FP inh: -4

How did CCN1CC=C2C(C#N)=C(N)C(C#N)(C#N)C(CCc3ccccc3)C2C1 (centres undefined) do in these assays?
LYPLA1 inh: 2; PME-1 primary: 4; LYPLA2 counter: 2; Fam108B inh: 0; GSTO1 counter: 1; PAD4 FP inh: 20*

How did CCCc1cc(C(=O)Nc2cccc(C(C)=O)c2)no1 do in these assays?
LYPLA1 inh: -3; PME-1 primary: -2; LYPLA2 counter: 4; Fam108B inh: -1; GSTO1 counter: 36*; PAD4 FP inh: 5

What do the screens show for `CCC1CCCCN1C(=O)CCNC(=O)Cn1cnc2ccccc2c1=O` (centres undefined)?
LYPLA1 inh: 2; PME-1 primary: 2; LYPLA2 counter: 0; Fam108B inh: -2; GSTO1 counter: 10; PAD4 FP inh: -1

How did COc1cc2c(c(OC)c1OC)-c1ccc(NC(=O)c3ccc(F)cc3)c(=O)cc1[C@@H](NC(C)=O)CC2 do in these assays?
LYPLA1 inh: -3; PME-1 primary: 31*; LYPLA2 counter: 0; Fam108B inh: 25*; GSTO1 counter: 6; PAD4 FP inh: -5

Results for Cc1ccc2nc(=O)c(NNc3ccccc3)cnc2c1 ?
LYPLA1 inh: -3; PME-1 primary: 41*; LYPLA2 counter: -1; Fam108B inh: 4; GSTO1 counter: -3; PAD4 FP inh: -2

Results for COC(=O)CCC(=O)OC1(C)C(=O)C2=CN(Cc3ccc4c(c3)OCO4)C(c3ccc(OC)cc3)=CC2=C(Br)C1=O (centres undefined) ?
LYPLA1 inh: 1; PME-1 primary: 0; LYPLA2 counter: 0; Fam108B inh: 2; GSTO1 counter: 31; PAD4 FP inh: -23

How did COc1ccc(N=Nc2ccc(O)c3ncccc23)cc1 do in these assays?
LYPLA1 inh: -4; PME-1 primary: 8; LYPLA2 counter: 3; Fam108B inh: 3; GSTO1 counter: -61; PAD4 FP inh: -10

How did CCN(CC)c1ccc(N=Cc2ccccc2[N+](=O)[O-])cc1 do in these assays?
LYPLA1 inh: 4; PME-1 primary: 5; LYPLA2 counter: 4; Fam108B inh: 7; GSTO1 counter: 69*; PAD4 FP inh: 8

Results for Cc1ccc(C)c(N2CCN(C(=O)CCC(=O)Nc3nnc(C(F)(F)F)s3)CC2)c1 ?
LYPLA1 inh: -2; PME-1 primary: 2; LYPLA2 counter: -3; Fam108B inh: 0; GSTO1 counter: 8; PAD4 FP inh: 4

What do the screens show for `O=C(OCn1ncc(Br)c(Br)c1=O)c1c(F)cccc1F`?
LYPLA1 inh: 0; PME-1 primary: -3; LYPLA2 counter: 0; Fam108B inh: -1; GSTO1 counter: 8; PAD4 FP inh: 22*

How did CCN1CCN(C(=O)C2CCCN(S(=O)(=O)c3cccc4nsnc34)C2)CC1 (centres undefined) do in these assays?
LYPLA1 inh: 3; PME-1 primary: -1; LYPLA2 counter: 4; Fam108B inh: 1; GSTO1 counter: 0; PAD4 FP inh: -2

Results for O=C(CSc1nnc(-c2ccccn2)n1Cc1ccco1)c1ccc(Cl)cc1 ?
LYPLA1 inh: -3; PME-1 primary: 0; LYPLA2 counter: -2; Fam108B inh: -3; GSTO1 counter: 35*; PAD4 FP inh: -3

What do the screens show for `CCc1nnc(NC(=O)CSc2nc(C)c3c(c2C#N)CCCC3)s1`?
LYPLA1 inh: 0; PME-1 primary: 33*; LYPLA2 counter: 3; Fam108B inh: 5; GSTO1 counter: 14; PAD4 FP inh: 0

Screening results deposited in PubChem by The Scripps Research Institute Molecular Screening Center.
